Assay results from ChEMBL document CHEMBL1961873, “Compounds: GSK PKIS; Assays: Nanosyn kinase panel” (2012).

Experiments:
[1] = molecular target: Death-associated protein kinase 1 (Homo sapiens) (UniProt P53355); settings: at 1 µM;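 note: each value is a mean inhibition figure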
[2] = molecular target: T1, Serine/threonine-protein kinase DCLK2 (Homo sapiens) (UniProt Q8N568); settings: at 0.1 µM
T1 sequence (whole entry): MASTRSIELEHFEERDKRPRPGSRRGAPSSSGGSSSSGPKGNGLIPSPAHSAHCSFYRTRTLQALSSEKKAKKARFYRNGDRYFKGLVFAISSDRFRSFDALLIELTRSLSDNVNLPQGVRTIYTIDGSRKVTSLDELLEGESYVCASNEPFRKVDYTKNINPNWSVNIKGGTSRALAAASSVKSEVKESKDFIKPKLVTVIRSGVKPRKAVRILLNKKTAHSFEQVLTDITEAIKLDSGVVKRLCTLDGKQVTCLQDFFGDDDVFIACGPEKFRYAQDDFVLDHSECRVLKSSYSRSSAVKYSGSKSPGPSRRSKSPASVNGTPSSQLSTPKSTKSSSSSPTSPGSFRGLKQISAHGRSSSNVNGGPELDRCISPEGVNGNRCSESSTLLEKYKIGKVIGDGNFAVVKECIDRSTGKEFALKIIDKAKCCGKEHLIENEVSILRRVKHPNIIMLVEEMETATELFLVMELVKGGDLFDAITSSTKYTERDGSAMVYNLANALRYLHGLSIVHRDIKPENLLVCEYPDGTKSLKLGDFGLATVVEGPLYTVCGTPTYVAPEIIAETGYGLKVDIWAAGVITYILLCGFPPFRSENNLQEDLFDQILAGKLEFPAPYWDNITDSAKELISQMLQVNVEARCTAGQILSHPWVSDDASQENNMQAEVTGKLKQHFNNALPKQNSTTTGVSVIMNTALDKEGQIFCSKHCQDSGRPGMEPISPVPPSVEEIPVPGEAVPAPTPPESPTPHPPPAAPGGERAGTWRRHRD

[3] = molecular target: T1, Serine/threonine-protein kinase DCLK2 (Homo sapiens); settings: at 1 µM
[4] = molecular target: MAP kinase-activated protein kinase 2 (Homo sapiens) (UniProt P49137); settings: at 0.1 µM
[5] = molecular target: MAP kinase-activated protein kinase 2 (Homo sapiens) (UniProt P49137); settings: at 1 µM
[6] = molecular target: MAP kinase-activated protein kinase 3 (Homo sapiens) (UniProt Q16644); settings: at 0.1 µM
[7] = molecular target: MAP kinase-activated protein kinase 3 (Homo sapiens) (UniProt Q16644); settings: at 1 µM
[8] = molecular target: Serine/threonine-protein kinase MARK1 (Homo sapiens) (UniProt Q9P0L2); settings: at 0.1 µM
[9] = molecular target: Serine/threonine-protein kinase MARK1 (Homo sapiens) (UniProt Q9P0L2); settings: at 1 µM
[10] = molecular target: MAP/microtubule affinity-regulating kinase 3 (Homo sapiens) (UniProt P27448); settings: at 0.1 µM
[11] = molecular target: MAP/microtubule affinity-regulating kinase 3 (Homo sapiens) (UniProt P27448); settings: at 1 µM
[12] = molecular target: T2, MAP/microtubule affinity-regulating kinase 4 (Homo sapiens) (UniProt Q96L34); settings: at 0.1 µM
T2 sequence (whole entry): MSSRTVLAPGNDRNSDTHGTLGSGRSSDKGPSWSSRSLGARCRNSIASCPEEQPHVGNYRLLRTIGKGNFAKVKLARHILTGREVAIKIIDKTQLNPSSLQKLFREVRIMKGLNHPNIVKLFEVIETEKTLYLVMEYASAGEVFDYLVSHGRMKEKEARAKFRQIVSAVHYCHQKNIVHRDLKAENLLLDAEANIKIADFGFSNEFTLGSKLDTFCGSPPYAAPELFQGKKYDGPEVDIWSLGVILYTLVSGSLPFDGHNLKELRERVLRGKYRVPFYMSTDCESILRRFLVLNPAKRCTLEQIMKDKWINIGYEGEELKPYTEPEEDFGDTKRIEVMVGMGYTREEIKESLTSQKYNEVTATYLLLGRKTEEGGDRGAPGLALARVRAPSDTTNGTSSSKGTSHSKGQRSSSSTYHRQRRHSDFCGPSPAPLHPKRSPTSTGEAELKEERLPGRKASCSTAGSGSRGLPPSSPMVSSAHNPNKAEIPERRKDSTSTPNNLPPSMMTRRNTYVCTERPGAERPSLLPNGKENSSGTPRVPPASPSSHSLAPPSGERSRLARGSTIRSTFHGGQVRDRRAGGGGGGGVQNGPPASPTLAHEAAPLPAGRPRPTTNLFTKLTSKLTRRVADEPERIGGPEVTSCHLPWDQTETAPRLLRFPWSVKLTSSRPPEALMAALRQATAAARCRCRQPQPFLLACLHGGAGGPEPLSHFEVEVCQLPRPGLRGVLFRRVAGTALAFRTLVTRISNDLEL

[13] = molecular target: T2, MAP/microtubule affinity-regulating kinase 4 (Homo sapiens); settings: at 1 µM
[14] = molecular target: Maternal embryonic leucine zipper kinase (Homo sapiens) (UniProt Q14680); settings: at 0.1 µM
[15] = molecular target: Maternal embryonic leucine zipper kinase (Homo sapiens) (UniProt Q14680); settings: at 1 µM
[16] = molecular target: MAP kinase-interacting serine/threonine-protein kinase 1 (Homo sapiens) (UniProt Q9BUB5); settings: at 0.1 µM
[17] = molecular target: MAP kinase-interacting serine/threonine-protein kinase 1 (Homo sapiens) (UniProt Q9BUB5); settings: at 1 µM
[18] = molecular target: MAP kinase-interacting serine/threonine-protein kinase 2 (Homo sapiens) (UniProt Q9HBH9); settings: at 0.1 µM
[19] = molecular target: MAP kinase-interacting serine/threonine-protein kinase 2 (Homo sapiens) (UniProt Q9HBH9); settings: at 1 µM
[20] = molecular target: Serine/threonine-protein kinase MARK2 (Homo sapiens) (UniProt Q7KZI7); settings: at 0.1 µM;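 note: mean percent inhibition of PAR-1Balpha kinase activity, reported from the GSK PKIS screen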
Sequence of Serine/threonine-protein kinase MARK2 (Homo sapiens) (Q7KZI7 whole entry): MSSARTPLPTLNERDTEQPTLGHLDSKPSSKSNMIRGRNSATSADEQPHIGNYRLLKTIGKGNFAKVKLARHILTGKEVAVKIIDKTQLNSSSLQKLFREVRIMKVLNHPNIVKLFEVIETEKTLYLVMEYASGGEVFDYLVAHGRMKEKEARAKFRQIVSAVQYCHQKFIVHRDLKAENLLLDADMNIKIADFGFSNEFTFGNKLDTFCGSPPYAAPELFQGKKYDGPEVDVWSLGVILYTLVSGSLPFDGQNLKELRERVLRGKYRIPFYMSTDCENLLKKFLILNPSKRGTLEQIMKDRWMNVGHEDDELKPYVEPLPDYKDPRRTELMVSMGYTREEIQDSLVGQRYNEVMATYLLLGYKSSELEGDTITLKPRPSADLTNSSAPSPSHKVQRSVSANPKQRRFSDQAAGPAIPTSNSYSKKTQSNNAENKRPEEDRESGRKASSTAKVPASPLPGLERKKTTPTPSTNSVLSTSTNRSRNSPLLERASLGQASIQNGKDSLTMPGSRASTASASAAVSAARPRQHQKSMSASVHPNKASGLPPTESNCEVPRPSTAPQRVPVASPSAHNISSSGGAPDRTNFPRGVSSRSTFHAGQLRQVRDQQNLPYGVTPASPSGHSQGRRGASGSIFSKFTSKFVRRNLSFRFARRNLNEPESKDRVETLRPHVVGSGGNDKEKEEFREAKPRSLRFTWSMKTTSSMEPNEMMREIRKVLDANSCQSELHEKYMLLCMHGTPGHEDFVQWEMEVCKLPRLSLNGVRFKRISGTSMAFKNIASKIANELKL

Sequence of Serine/threonine-protein kinase MARK1 (Homo sapiens) (Q9P0L2 whole entry, looked up): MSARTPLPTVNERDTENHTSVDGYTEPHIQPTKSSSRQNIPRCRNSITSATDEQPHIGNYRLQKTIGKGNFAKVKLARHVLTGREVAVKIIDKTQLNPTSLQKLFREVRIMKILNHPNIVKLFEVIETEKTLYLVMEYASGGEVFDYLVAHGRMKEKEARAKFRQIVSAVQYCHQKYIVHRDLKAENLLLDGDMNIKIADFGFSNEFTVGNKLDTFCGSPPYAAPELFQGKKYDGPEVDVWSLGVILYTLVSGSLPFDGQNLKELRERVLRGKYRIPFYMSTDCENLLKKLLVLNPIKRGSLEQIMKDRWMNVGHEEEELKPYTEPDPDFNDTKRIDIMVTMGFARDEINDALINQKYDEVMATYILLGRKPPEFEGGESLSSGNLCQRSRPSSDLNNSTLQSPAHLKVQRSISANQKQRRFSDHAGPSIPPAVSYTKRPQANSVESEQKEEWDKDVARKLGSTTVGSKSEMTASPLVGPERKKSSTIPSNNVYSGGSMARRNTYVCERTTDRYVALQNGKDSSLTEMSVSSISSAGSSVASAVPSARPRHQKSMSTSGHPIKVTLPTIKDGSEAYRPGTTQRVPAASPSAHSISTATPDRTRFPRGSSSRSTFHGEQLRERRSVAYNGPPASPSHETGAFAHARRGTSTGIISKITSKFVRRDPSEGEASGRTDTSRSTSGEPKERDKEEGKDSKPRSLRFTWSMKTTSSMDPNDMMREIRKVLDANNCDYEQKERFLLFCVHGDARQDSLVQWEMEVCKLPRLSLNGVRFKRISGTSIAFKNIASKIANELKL
Sequence of MAP kinase-activated protein kinase 2 (Homo sapiens) (P49137 whole entry, looked up): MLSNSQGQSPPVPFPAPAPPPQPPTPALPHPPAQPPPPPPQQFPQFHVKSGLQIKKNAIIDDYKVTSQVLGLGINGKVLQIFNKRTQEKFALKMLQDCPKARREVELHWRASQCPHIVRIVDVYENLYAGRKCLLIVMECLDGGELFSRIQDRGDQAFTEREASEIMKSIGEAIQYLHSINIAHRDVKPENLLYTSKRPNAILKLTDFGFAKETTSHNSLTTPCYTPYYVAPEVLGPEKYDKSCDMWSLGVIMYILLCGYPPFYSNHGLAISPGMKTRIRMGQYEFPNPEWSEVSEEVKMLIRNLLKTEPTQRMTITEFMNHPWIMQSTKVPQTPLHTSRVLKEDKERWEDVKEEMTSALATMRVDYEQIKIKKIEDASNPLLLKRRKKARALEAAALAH
Sequence of Maternal embryonic leucine zipper kinase (Homo sapiens) (Q14680 whole entry, looked up): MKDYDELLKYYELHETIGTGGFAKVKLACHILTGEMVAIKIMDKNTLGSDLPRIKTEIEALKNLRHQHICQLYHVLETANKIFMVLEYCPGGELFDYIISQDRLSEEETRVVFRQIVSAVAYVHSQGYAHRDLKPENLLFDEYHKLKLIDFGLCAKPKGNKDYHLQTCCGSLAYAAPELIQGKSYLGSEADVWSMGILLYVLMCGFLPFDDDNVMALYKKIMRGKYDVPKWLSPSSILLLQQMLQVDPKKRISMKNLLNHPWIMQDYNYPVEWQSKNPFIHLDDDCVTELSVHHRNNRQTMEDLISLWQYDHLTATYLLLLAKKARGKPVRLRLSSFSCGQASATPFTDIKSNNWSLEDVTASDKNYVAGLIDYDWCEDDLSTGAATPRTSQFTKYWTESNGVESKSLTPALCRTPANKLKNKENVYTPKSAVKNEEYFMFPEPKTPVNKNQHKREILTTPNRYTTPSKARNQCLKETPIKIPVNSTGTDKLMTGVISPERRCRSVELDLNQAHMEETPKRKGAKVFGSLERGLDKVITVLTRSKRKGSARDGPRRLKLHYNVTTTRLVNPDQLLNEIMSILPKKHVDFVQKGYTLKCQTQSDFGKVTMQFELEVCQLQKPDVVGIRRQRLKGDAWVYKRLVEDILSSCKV
Sequence of MAP kinase-interacting serine/threonine-protein kinase 2 (Homo sapiens) (Q9HBH9 whole entry, looked up): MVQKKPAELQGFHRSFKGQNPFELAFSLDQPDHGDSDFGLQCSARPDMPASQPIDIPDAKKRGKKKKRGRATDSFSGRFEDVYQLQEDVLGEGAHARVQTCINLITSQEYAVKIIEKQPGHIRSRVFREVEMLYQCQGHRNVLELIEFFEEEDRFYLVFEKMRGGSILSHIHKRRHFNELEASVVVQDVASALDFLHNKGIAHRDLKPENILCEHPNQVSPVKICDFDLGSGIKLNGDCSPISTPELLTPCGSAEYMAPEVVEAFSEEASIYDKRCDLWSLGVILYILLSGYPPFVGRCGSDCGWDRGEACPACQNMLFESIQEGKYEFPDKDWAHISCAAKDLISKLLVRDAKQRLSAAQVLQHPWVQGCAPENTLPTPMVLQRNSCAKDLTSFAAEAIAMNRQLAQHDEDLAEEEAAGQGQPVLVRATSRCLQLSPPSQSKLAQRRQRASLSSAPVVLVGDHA
Sequence of MAP kinase-interacting serine/threonine-protein kinase 1 (Homo sapiens) (Q9BUB5 whole entry, looked up): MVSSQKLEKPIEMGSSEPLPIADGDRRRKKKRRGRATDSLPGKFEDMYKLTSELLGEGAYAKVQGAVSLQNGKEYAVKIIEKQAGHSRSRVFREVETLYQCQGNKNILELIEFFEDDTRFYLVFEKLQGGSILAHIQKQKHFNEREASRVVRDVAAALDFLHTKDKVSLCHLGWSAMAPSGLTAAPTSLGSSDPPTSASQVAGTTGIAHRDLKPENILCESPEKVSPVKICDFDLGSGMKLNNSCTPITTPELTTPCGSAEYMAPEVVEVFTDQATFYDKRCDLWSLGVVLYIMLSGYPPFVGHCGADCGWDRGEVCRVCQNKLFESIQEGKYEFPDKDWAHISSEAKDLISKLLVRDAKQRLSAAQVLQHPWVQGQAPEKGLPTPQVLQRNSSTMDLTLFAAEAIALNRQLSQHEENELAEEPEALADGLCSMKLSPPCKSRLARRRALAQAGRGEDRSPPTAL
Sequence of MAP/microtubule affinity-regulating kinase 3 (Homo sapiens) (P27448 whole entry, looked up): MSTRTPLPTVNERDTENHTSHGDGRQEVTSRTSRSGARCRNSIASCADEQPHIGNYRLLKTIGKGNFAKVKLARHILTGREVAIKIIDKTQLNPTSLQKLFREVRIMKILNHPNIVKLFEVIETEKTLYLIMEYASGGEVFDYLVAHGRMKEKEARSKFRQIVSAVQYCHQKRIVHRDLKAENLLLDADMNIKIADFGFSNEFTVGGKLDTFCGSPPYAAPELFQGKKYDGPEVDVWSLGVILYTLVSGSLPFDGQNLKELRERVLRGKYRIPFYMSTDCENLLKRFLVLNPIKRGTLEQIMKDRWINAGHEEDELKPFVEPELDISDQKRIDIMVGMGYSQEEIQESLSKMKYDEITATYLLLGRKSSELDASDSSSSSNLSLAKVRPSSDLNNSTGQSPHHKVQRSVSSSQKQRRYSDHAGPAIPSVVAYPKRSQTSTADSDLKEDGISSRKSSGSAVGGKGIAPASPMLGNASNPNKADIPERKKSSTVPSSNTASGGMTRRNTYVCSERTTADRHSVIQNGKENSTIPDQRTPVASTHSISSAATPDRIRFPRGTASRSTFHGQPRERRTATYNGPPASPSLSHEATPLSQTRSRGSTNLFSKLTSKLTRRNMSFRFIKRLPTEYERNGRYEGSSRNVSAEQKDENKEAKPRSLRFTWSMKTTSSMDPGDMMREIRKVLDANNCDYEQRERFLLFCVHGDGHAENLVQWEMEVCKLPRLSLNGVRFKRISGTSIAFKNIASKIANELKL
Sequence of MAP kinase-activated protein kinase 3 (Homo sapiens) (Q16644 whole entry, looked up): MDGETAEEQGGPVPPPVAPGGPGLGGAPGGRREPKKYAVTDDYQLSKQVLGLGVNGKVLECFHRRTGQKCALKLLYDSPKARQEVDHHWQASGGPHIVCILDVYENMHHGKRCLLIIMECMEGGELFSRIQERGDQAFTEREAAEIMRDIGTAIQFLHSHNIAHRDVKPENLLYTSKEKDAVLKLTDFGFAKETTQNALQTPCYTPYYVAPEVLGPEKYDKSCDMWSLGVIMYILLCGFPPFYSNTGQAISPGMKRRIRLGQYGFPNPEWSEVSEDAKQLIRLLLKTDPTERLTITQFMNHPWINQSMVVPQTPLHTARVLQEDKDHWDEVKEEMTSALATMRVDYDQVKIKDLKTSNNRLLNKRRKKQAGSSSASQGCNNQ

Compound	inhibition [1] [%]	inhibition [2] [%]	inhibition [3] [%]	inhibition [4] [%]	inhibition [5] [%]	inhibition [6] [%]	inhibition [7] [%]	inhibition [8] [%]	inhibition [9] [%]	inhibition [10] [%]	inhibition [11] [%]	inhibition [12] [%]	inhibition [13] [%]	inhibition [14] [%]	inhibition [15] [%]	inhibition [16] [%]	inhibition [17] [%]	inhibition [18] [%]	inhibition [19] [%]	inhibition [20] [%]
CCn1c(-c2nonc2N)nc2c(C#CC(C)(C)O)nc(CN3CCCC3)cc21	-0.31	6.66	-1.42	-0.49	-0.42	-1.48	-0.59	4.99	12	4.42	15.4	3.5	7.13	1.68	5.55	-0.28	0.88	-0.06	1.84	3.94
CC1=C(C(=O)Nc2ccc3[nH]ncc3c2)C(c2ccc(F)cc2)NC(=O)N1 (stereo unspecified)	1.59	1.36	-0.03	1.48	1.87	1.46	1.05	2.81	9.5	0.23	8.67	0.77	4.62	2.13	6.05	2.34	46.2	3.85	65.3	-0.93
CCn1c(-c2nonc2N)nc2ccncc21	2.7	-2.35	-1.48	-0.18	0.49	0.85	1.7	0.76	-0.05	0.13	1.4	1.33	2.78	-0.81	2.39	1.17	3.2	0.41	3.51	-1.74
COc1ccc(-c2coc3ncnc(N)c23)cc1	12.9	0.87	-0.02	3.78	4.6	10.7	11.6	4.41	3.73	5.6	-0.28	3.62	2.28	4.21	5.33	2.45	4.3	0.67	0.83	0.91
N#Cc1c(NC(=O)c2cccc3ccccc23)sc2c1CCCC2	9.29	0.23	0.08	4.07	3.83	8.24	8.43	3.26	3.28	2.5	0.94	2.49	1.96	4.2	7.39	1.49	4.73	1.09	1.55	0.64
COc1ccc(-c2ccncc2)cc1C(N)=O	12.2	-0.69	3.38	5.44	6.42	9.46	12.5	2.8	4.12	3.29	5.66	1.72	2.64	3.65	8.7	2.15	5.97	0.23	6.75	
COc1cc2ncn(-c3cc(O[C@H](C)c4ccccc4Cl)c(C(N)=O)s3)c2cc1OC	-9.77	0.64	1.35	-0.8	-0.71	-2.77	-0.41	5.95	31.9	3.47	37.2	4.58	32	4.94	23.7	3.54	11.9	3.53	11.8	2.26
Nc1ncnc2occ(-c3ccc(NC(=O)Nc4cc(C(F)(F)F)cc(C(F)(F)F)c4)cc3)c12	3.18	0.95	1.34	0.92	0.1	2.58	4.92	0.83	-0.19	3.3	2.35	1.32	1.47	0.21		3.24	12.2	0.38	7.49	-1.98
NC(=O)c1cccc(Nc2nccc(Nc3cccc4[nH]ncc34)n2)c1	0.2		0.29	-2.49	-2.06	-2.55	-2.42	-1.84	11.7	2.03	11.9	1.34	11.8	-1.78	8.97	0.69	25.3	0.64	23.7	0.92
COc1ccc2cc(-c3c(-c4ccncc4)nc(-c4ccc([S+](C)[O-])cc4)n3C)ccc2c1 (stereo unspecified)	4.63	0.5	5.77	1	0.92	2.16	2.35	3.1	3.73	2.34	0.76	1.4	1.07	2.76	6.5	2.19	3.02	0.53	0.5	0.3
CS(=O)(=O)CCN(CC#N)Cc1ccc(-c2ccc3ncnc(Nc4ccc(OCc5cccc(F)c5)c(Cl)c4)c3c2)o1	-1.52	-4.32	-2.59	0.26	0.64	0.54	-0.02	0.76	-0.29		-0.24	0.8	-0.12	3.85	8.4	1.32	5.64	2.33	11.5	-0.92
Cc1ccc(NC(=O)c2ccnc(N3CCCC3)c2)cc1-c1ccc(C(=O)NCC2CC2)cc1	5.74	-1.99	-0.35	0.7	1.5	19.9	30.2	5.49	8.31	6.19	0.65	4.16	5.97	4.85	7.99	1.78	6.57	-0.01	1.11	0.13
COc1cccc(-n2ncc3c(N/N=C/c4cccc(F)c4)ncnc32)c1	-1.39	-4.3	1.59	-0.12	0.02	1.02	0.04	2.19	6.35	0.17	-1.64	1.82	5.56	4.24	11	2.81	11.8	1.92	6.42	0.05
